Reference: the supplement of paper PMC10849652
Targets with a hit are over-represented here; the source holds about 7,900 in all. About 0.6% of all pairs of compound and target were hits.

Columns and labels:
Experiment in all cases: log2 fold change, soluble protein after heating vs DMSO (PISA); higher = thermal stabilisation; K562 cells, 10 uM, 30 min; active = over 0.2 and 3.5 SD of the protein, either way, in both replicates (recomputed)
[1] = compound: C1=CC=C(C=C1)[C@H](COC2=CC3=C(C=C2)NC(=O)N3)NC(=O)C4=CC=CN(C4=O)CC5=CC(=C(C=C5)F)F
In short: (§1)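 Aliquots of K562 cells (2×10^6 cells/mL) treated with 10 μM compound for 30 min were heated for 3 min over 48°C-58°C. After pooling and extraction in PBS with 0.5% NP-40 at 4°C, soluble protein from a 21,000xg, 90 min spin was quantified by TMTpro 16plex LC-MS/MS with channel sums equalised. Thermal stability is expressed against control samples, from duplicates, as a log2 fold change.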

[2] = compound: CC1=C(SC2=C1C(=N[C@H](C3=NN=C(N32)C)CC(=O)N)C4=CC=C(C=C4)Cl)C
In short: as §1

[3] = compound: CC1=C2C(=CC=C1)N=C(N(C2=O)C3=CC=CC=C3C)CN4C=NC5=C(N=CN=C54)N
In short: as §1

[4] = compound: Cc1sc2c(c1C)C(c1ccc(Cl)cc1)=N[C@@H](CC(=O)OC(C)(C)C)c1nnc(C)n1-2
In short: as §1

[5] = compound: c1ccc([C@@H]2C[C@H]2NC2CCNCC2)cc1
In short: as §1

Measured: log2 fold change

PTGFRN (UniProt Q9P2B2)
inactive: [1] -0.014 | [2] 0.036 | [3] 0.043 | [4] 0.04 | [5] -0.006

POLR2B (UniProt P30876)
inactive: [1] -0.028 | [2] 0.105 | [3] 0.047 | [4] 0.159 | [5] -0.053

PSMA3 (UniProt P25788)
UniProt P25788, sequence (P25788 whole entry, looked up): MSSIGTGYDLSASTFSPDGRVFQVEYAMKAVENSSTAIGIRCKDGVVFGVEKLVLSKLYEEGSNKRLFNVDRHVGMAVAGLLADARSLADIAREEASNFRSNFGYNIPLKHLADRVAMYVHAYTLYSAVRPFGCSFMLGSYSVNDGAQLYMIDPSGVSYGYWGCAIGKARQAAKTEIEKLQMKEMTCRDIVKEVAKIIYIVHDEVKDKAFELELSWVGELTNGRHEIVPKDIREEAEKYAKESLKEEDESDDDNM
inactive: [1] 0.051 | [2] -0.062 | [3] -0.022 | [4] -0.036 | [5] -0.029

PKN2 (UniProt Q16513)
UniProt Q16513, sequence (Q16513 whole entry, looked up): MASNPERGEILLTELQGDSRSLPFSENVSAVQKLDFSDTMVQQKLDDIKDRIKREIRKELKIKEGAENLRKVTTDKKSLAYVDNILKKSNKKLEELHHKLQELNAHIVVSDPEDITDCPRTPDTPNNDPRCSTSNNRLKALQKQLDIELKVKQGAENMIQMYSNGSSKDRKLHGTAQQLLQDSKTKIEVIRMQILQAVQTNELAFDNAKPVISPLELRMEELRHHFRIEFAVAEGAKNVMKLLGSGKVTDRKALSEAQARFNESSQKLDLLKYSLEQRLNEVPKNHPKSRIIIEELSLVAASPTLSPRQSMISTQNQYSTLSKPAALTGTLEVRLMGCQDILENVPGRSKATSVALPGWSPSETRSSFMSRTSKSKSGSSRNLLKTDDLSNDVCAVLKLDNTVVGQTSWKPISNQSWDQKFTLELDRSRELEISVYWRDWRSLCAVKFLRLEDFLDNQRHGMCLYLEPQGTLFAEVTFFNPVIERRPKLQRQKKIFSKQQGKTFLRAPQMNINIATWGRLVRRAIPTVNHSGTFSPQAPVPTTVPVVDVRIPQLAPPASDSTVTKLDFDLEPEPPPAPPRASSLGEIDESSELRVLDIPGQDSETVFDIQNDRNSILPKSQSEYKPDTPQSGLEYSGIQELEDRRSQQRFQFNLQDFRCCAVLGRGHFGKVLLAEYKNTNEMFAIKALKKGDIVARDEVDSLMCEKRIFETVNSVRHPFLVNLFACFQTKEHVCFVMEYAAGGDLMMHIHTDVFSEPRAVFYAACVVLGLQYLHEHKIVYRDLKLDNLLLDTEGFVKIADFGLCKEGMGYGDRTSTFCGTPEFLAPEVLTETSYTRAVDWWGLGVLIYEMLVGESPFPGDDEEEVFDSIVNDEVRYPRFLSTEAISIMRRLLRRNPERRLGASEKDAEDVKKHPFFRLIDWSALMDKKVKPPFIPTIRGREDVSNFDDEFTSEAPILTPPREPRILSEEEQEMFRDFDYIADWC
inactive: [1] -0.075 | [2] 0.103 | [3] 0.066 | [4] 0.029 | [5] 0.044

PARN (UniProt O95453)
UniProt O95453, sequence (O95453 whole entry, looked up): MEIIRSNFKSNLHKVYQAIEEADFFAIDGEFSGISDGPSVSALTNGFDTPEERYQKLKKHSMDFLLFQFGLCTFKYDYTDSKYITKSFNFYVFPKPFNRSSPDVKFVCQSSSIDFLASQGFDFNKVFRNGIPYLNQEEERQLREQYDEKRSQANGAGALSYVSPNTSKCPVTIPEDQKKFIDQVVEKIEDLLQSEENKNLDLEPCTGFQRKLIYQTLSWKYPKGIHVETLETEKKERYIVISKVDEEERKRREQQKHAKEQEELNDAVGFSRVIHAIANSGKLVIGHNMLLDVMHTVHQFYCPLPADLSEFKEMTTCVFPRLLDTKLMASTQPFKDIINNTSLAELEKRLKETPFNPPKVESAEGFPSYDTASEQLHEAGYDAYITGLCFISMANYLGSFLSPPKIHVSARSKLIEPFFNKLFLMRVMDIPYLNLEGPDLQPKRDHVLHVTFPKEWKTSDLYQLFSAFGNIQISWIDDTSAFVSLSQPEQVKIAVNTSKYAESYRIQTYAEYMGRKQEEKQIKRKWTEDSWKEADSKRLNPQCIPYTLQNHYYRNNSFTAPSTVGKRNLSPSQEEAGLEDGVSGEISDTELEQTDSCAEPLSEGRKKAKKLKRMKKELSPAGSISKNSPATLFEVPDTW
inactive: [1] -0.018 | [2] 0.059 | [3] 0.071 | [4] -0.028 | [5] 0.025

PRPSAP2 (UniProt O60256)
inactive: [1] 0.009 | [2] -0.026 | [3] -0.027 | [4] -0.012 | [5] 0

PEX16 isoform 2 (UniProt Q9Y5Y5)
UniProt Q9Y5Y5, sequence (Q9Y5Y5 whole entry, looked up): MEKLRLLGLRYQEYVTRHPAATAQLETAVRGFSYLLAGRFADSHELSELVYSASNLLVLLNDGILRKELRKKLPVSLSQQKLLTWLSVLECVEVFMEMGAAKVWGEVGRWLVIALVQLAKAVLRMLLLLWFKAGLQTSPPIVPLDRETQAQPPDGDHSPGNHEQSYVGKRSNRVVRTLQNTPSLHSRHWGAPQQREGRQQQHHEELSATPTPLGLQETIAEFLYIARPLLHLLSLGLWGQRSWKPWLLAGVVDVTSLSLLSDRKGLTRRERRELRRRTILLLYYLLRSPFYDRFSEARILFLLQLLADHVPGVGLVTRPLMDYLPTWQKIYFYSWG
inactive: [1] -0.01 | [2] 0.095 | [3] 0.087 | [4] -0.031 | [5] -0.048

PSMD7 (UniProt P51665)
UniProt P51665, sequence (P51665 whole entry, looked up): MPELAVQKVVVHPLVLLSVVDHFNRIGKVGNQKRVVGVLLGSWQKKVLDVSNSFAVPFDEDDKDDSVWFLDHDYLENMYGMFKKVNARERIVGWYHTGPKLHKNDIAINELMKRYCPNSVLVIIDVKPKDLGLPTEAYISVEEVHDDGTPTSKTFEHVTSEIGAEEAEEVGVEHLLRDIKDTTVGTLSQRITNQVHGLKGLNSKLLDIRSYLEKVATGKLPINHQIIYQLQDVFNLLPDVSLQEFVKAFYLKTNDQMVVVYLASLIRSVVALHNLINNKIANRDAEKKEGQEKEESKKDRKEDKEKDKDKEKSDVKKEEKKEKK
inactive: [1] 0.033 | [2] -0.102 | [3] -0.024 | [4] 0.034 | [5] 0

PMM2 (UniProt O15305)
UniProt O15305, sequence (O15305 whole entry, looked up): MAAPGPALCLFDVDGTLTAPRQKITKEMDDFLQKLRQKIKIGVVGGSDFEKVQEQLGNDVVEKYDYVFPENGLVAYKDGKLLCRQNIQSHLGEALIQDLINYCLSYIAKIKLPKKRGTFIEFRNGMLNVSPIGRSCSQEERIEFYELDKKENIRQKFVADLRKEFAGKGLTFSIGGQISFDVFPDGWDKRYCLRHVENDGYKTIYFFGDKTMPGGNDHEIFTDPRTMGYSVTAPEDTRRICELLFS
inactive: [1] 0.003 | [2] 0.046 | [3] -0.027 | [4] 0.06 | [5] 0.009

PLSCR1 (UniProt O15162)
inactive: [1] 0.017 | [2] 0.036 | [3] -0.016 | [4] -0.051 | [5] 0.055

PPOX (UniProt P50336)
inactive: [1] 0.385 | [2] 0.092 | [3] 0.129 | [4] 0.04 | [5] -0.045

PCBP2 isoform 3 (UniProt Q15366)
inactive: [1] -0.051 | [2] 0.016 | [3] 0.055 | [4] -0.029 | [5] 0.005

PEX13 (UniProt Q92968)
inactive: [1] -0.064 | [2] 0.05 | [3] 0.078 | [4] -0.107 | [5] 0.001

PPT1 (UniProt P50897)
UniProt P50897, sequence (P50897 whole entry, looked up): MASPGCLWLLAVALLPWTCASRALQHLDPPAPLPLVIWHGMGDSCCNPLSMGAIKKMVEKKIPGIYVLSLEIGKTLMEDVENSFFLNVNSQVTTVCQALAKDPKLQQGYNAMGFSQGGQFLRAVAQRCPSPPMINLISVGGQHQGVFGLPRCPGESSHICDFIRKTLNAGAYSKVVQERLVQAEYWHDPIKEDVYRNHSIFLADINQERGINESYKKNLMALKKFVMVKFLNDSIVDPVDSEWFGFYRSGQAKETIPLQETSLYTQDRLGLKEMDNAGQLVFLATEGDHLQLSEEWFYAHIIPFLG
inactive: [1] 0.047 | [2] 0.021 | [3] 0 | [4] -0.003 | [5] -0.003

PTRH2 (UniProt Q9Y3E5)
UniProt Q9Y3E5, sequence (Q9Y3E5 whole entry, looked up): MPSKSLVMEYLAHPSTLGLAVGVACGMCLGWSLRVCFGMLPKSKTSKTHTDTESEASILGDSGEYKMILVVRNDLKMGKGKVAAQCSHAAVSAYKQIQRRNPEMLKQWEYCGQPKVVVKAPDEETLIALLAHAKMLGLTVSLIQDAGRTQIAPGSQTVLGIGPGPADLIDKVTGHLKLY
inactive: [1] 0.018 | [2] 0.068 | [3] 0.019 | [4] -0.106 | [5] -0.02

PRKCA (UniProt P17252)
inactive: [1] -0.035 | [2] 0.124 | [3] 0.14 | [4] 0.002 | [5] -0.038

PRG4 (UniProt Q92954)
inactive: [1] 0.007 | [2] -0.044 | [3] -0.15 | [4] -0.309 | [5] -0.033

POLR3K (UniProt Q9Y2Y1)
UniProt Q9Y2Y1, sequence (Q9Y2Y1 whole entry, looked up): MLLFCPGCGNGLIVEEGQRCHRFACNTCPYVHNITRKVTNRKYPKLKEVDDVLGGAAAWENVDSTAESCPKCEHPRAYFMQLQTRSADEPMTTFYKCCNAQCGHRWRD
inactive: [1] -0.009 | [2] -0.008 | [3] -0.029 | [4] 0.021 | [5] 0.056

PPP1R12A (UniProt O14974)
inactive: [1] 0.005 | [2] 0.057 | [3] 0.047 | [4] 0.035 | [5] -0.008

PKM isoform 2 (UniProt P14618)
inactive: [1] 0.063 | [3] -0.057 | [4] -0.046

PCF11 (UniProt O94913)
inactive: [1] -0.319 | [2] -0.02 | [3] 0.068 | [5] 0.006

PRR14L (UniProt Q5THK1)
inactive: [2] -0.052 | [3] 0.312 | [4] 0.042 | [5] 0.103

PSMD8 (UniProt K7ERW6)
inactive: [3] 0.2 | [4] 0.03

PRKD3 (UniProt O94806)
UniProt O94806, sequence (O94806 whole entry, looked up): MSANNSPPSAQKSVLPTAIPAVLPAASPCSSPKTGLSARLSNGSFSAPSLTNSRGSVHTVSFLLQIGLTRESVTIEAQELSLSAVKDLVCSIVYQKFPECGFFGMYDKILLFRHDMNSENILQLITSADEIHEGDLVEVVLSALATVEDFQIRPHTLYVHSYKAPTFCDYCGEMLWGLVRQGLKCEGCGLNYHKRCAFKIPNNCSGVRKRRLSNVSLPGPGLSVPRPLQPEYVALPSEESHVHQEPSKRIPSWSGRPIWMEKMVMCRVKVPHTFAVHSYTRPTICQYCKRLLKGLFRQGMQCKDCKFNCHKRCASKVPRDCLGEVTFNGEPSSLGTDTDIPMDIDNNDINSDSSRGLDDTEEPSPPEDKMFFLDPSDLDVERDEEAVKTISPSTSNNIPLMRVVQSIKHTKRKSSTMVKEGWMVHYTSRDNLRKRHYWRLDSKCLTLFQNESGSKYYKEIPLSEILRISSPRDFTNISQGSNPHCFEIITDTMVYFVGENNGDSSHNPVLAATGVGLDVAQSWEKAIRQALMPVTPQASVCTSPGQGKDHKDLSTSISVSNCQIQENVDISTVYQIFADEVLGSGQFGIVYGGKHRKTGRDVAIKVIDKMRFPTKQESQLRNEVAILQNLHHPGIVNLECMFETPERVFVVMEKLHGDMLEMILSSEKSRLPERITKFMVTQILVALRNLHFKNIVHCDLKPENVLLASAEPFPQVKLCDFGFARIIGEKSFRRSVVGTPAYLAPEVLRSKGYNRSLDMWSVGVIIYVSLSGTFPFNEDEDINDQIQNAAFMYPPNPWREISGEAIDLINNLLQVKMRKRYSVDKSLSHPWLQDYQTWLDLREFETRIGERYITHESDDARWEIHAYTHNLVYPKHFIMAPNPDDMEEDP
inactive: [1] -0.103 | [2] 0.044 | [3] -0.007 | [5] -0.097

PSMB6 (UniProt P28072)
inactive: [1] 0.023 | [2] -0.057 | [3] -0.015 | [4] 0.019 | [5] 0.081

PPP2R5B (UniProt Q15173)
inactive: [1] -0.058 | [3] -0.098
